According to PubChem BioAssay AID652257 (The Scripps Research Institute Molecular Screening Center, 2013):
In all, about 370,000 compounds went through this assay and about 4,800 (1.3%) were called active.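 How the source made its calls: active means inhibition above about 21% made by adding two undisclosed values (limit read from the data); inactive means the rest.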 The list comes from a sample in which actives are over-represented; it also holds similar structures and randomly drawn compounds.

These compounds were tested against Protein arginine N-methyltransferase 1 (Homo sapiens) (UniProt Q99873) (assay: PRMT1 methyltransferase inhibitors, primary screen, biochemical, fluorescence polarization (AID 652257)). Details: recombinant PRMT1, activity-based probe fluorescence polarization; at 2.79 µM; active compounds read high.
Chain of Protein arginine N-methyltransferase 1 (Homo sapiens) (Q99873 whole entry, looked up): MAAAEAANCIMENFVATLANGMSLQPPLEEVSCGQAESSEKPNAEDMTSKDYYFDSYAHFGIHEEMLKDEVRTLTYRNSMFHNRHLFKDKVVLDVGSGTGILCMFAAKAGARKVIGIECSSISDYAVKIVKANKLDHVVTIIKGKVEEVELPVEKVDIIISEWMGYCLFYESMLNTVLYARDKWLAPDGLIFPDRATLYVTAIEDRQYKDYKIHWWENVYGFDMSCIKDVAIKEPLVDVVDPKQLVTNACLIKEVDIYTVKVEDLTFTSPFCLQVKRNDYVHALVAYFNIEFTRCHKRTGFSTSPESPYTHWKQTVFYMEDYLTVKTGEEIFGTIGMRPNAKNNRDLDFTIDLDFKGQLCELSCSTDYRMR
In the case of `Cc1cccc(CS(=O)(=O)c2ncc(Cl)c(C(=O)Nc3ccc(F)cc3)n2)c1`, the inhibition was 31.4% (active).
With `CN1CCc2nc(SC(C(=O)O)c3ccccc3)c(C#N)c(-c3cccs3)c2C1` (configuration not stated) the inhibition was 11.9% (inactive).
With `O=C(c1ncn2c1c(=O)[nH]c1ccccc12)N1CCc2ccccc2C1` the inhibition was -1.56% (inactive).
For `Cc1cccc(C)c1NC(=O)C(Cl)C(=O)c1ccccc1` (configuration not stated), the inhibition was 32% (active).
In the case of `COc1cccc(CSc2nnc(-c3cccnc3)n2Cc2ccccc2)c1`, the inhibition was 4.89% (inactive).
`CCC(c1ccc(NC(=O)OC(C)(C)C)cc1)c1cc(OC)cc(OC)c1` (configuration not stated) was tested, and the inhibition was 0.65% (inactive).
With `Cc1cc(NS(=O)(=O)c2ccc(NC(=S)NC(=O)c3ccc(F)cc3Cl)cc2)no1` the inhibition was -2.11% (inactive).
`COCCCNC(=O)CC1C[C@H](C(=O)N2CCCCC2)[C@@]2(CCc3ccccc3)c3[nH]c4ccccc4c3CCN2C1=O` (some centres not stated) was tested, and the inhibition was -2.68% (inactive).
With `CCOc1ccc(C(=O)CCN2CCOCC2)cc1` the inhibition was 21.4% (active).
With `Cc1cc(NC(=O)C(C)SCC(=O)Nc2ccccc2N2CCCCC2)no1` (configuration not stated) the inhibition was -2.38% (inactive).
`CCn1c(=S)[nH]c2sc3c(c2c1=O)CCCCC3` was tested, and the inhibition was -0.49% (inactive).
In the case of `C=CCn1c(SCC(N)=O)nnc1-c1ccccc1OC`, the inhibition was 5.94% (inactive).
In the case of `O=C(Cn1c(N2CCN(C/C=C/c3ccccc3)CC2)nc2ccccc21)c1ccccc1`, the inhibition was 0.25% (inactive).
With `Cc1ccccc1NC(=O)Cn1nnc(-c2ccccc2F)n1` the inhibition was -2.95% (inactive).
With `Cc1ccc(CSCC(N)C(=O)O)cc1` (configuration not stated) the inhibition was 0.39% (inactive).
With `CCOC(=O)Cc1csc(NC(=O)CSc2nc(C)cc(=O)[nH]2)n1` the inhibition was 63.7% (active).
`CN(C)c1ccc(N/C=C/C(=O)C(F)(F)F)cc1` was tested, and the inhibition was 36.9% (active).
In the case of `CCN1C(=O)[C@H]2[C@@H](c3ccccc3)N[C@]3(CCCN(Cc4ccc(C)cc4)C3=O)[C@H]2C1=O`, the inhibition was -1.43% (inactive).
`CC1=CC(C)(C)Nc2ccc(OC(=O)CN3C(=O)C4CCCCC4C3=O)cc21` (configuration not stated) was tested, and the inhibition was 0.85% (inactive).
With `COC(=O)C1(CCSC)NC(c2ccc(OC)cc2OC)C2C(=O)N(c3cccc(C(C)=O)c3)C(=O)C21` (configuration not stated) the inhibition was -3.15% (inactive).
In the case of `NS(=O)(=O)c1cccc(NC(=O)COC(=O)/C=C/c2ccco2)c1`, the inhibition was 8.16% (inactive).
`O=c1[nH]c2ccccc2n2c(-c3ccccc3)nnc12` was tested, and the inhibition was 85.2% (active).
With `O=C(NCCc1c[nH]c2ccccc12)OCc1cn(-c2c(F)cccc2F)nn1` the inhibition was 0.52% (inactive).
`COc1ccc(Cl)cc1-c1cc(C(=O)Nc2cc(OC)c(OC)c(OC)c2)[nH]n1` was tested, and the inhibition was -1.28% (inactive).
`Nc1nc(CC(=O)CSc2ccc(Cl)cc2)nc(Nc2ccc(F)cc2)n1` was tested, and the inhibition was -4.39% (inactive).
In the case of `COc1ccc(NC(=O)CSc2nnc(Cc3ccccc3)c(=O)n2N)cc1`, the inhibition was 31.4% (active).
`Cc1ccc(Cc2c(-c3ccc(Cl)cc3)nc3c4ccccc4ccn23)cc1` was tested, and the inhibition was -0.73% (inactive).
`c1coc(CCNc2ncnc3ccc(-c4ccc5c(c4)OCO5)cc23)c1` was tested, and the inhibition was 15% (inactive).
For `O=S1(=O)c2c(cccc2N2CCSCC2)Oc2ccccc2CN1Cc1cn(Cc2ccc(F)cc2)nn1`, the inhibition was -0.69% (inactive).
In the case of `O=C(CSc1cccc[n+]1[O-])c1ccc(-c2ccccc2)cc1`, the inhibition was 39.5% (active).
With `CCc1nc2c(OCC(N)=O)cccn2c1N(C)C(=O)c1ccc(OC)cc1` the inhibition was -1.98% (inactive).
For `COc1cccc(NC(=O)CN(C)C(=O)c2cc(Cl)nc3ccccc23)c1`, the inhibition was -4.52% (inactive).
For `COc1ccc(CCNCc2c(-c3ccccc3)n(C)c3ccccc23)cc1`, the inhibition was 2.67% (inactive).
`CCOC(=O)[C@]12CCCC=C1N(Cc1ccc(OC)cc1)C(=O)[C@@H]2CC(=O)N1CCOCC1` was tested, and the inhibition was -1.02% (inactive).
`O=C(C1CC(=O)N(c2ccc(F)cc2)C1)N1CCN(c2ccccc2)CC1` (configuration not stated) was tested, and the inhibition was -0.62% (inactive).
For `CS(=O)(=O)N(CC(=O)N1CCN(Cc2ccccc2)CC1)c1ccc2c(c1)OCCO2`, the inhibition was -1.51% (inactive).
For `CC(=O)Nc1ccc(C(=O)Nc2nc(-c3cc(C)n(Cc4ccccc4)c3C)cs2)cc1`, the inhibition was 25.2% (active).
`CSc1ccc(/C=N/N2CCN(Cc3ccccc3Cl)CC2)cc1` was tested, and the inhibition was 1.95% (inactive).
For `N=c1c2c3c(sc2nc2n1CCCCC2)CCCC3`, the inhibition was -1.83% (inactive).
`C=CCOC/C=C/C#CCN(CC=C)Cc1ccc(OC)cc1OC` was tested, and the inhibition was -0.66% (inactive).
`CC12CCC(C(=O)N(CCC#N)CCC#N)(CC1=O)C2(C)C` (configuration not stated) was tested, and the inhibition was -1.4% (inactive).
For `CCc1cccc(CC)c1N1C(=O)CC(Sc2ccccc2N)C1=O` (configuration not stated), the inhibition was -1.17% (inactive).
In the case of `CCOc1ccc(Oc2c(Cl)cnn(-c3ccc(C)cc3)c2=O)cc1`, the inhibition was -1.68% (inactive).
In the case of `Cc1ccccc1-c1ccc2c(c1)O[C@@H](CN(C)Cc1ccc(C(=O)O)cc1)[C@@H](C)CN([C@H](C)CO)S2(=O)=O`, the inhibition was -1.8% (inactive).
For `Cc1ccc2c(cnn2C(=O)CCC(=O)NC2CCCC2)c1`, the inhibition was 3.39% (inactive).
`CC1CN(CC(=O)NC(C)c2ccccc2)CC(C)O1` (configuration not stated) was tested, and the inhibition was 0.73% (inactive).
In the case of `COC(=O)[C@]12C[C@H](CC(=O)N3CCOCC3)C(=O)N(Cc3ccc(Cl)cc3Cl)C1=C[C@H](COCc1ccccc1)O[C@@H]2C`, the inhibition was 2.19% (inactive).
With `COC(=O)c1cc(S(=O)(=O)N2CCN(C(=O)C3CCCO3)CC2)cn1C` (configuration not stated) the inhibition was -1.95% (inactive).
In the case of `Cc1ccc(C)c(S(=O)(=O)N(C)c2ccc(OC(=O)C3CCN(C(=O)c4ccc(F)cc4)CC3)cc2)c1`, the inhibition was 0.47% (inactive).
`CC(=O)N1CCN(C(=O)c2cc(-c3ccc(C)o3)nc3ccccc23)CC1` was tested, and the inhibition was 32.5% (active).
With `C=CC1=C(C(=O)O)N2C(=O)[C@@H](NC(=O)/C(=N/OCC(=O)O)c3csc(N)n3)[C@H]2SC1` the inhibition was 28.6% (active).
For `CCN(C(=O)c1ccc(Br)cc1)c1ccccc1`, the inhibition was -3.92% (inactive).
In the case of `COc1cc(/C=C2/C(=O)NN(c3ccc(F)cc3)C2=O)cc([N+](=O)[O-])c1O`, the inhibition was 22.9% (active).
`O=C(CNS(=O)(=O)c1ccccc1F)N1CCN(c2ccccn2)CC1` was tested, and the inhibition was 2.96% (inactive).
In the case of `O=C(NCCC1=CCCCC1)C1CCN(S(=O)(=O)c2ccc(Cl)s2)CC1`, the inhibition was 2.95% (inactive).
`Cc1ccc(NC(=O)c2cc(-c3ccc(C)o3)nc3ccccc23)nc1` was tested, and the inhibition was 47.4% (active).
With `COC(=O)C1=C[C@@H](C(=O)OC)[C@@H]2C3=C(C(=O)[C@]2(C)NC(=O)c2ccccc2)[C@H](C)n2c(=O)n(C)c(=O)n2[C@@H]3C1` the inhibition was 1.61% (inactive).
